About 83,000 compounds went through this panel and 20% of them were active in at least one assay; those are over-represented in the sample as a whole.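 48-hour exposure, single concentration, 96-well plates; percent growth endpoint where 0 means no net growth. Active: below 10.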 Unmarked numbers belong to inactive results. Calls of active or inactive are those of the source.
Assays:
Experiment in all cases: NCI-60 one-dose screen, 48 h (100 = growth as untreated, 0 = no growth, -100 = all killed)
Settings in all cases: 10 µM unless noted
HCT-15 colon = tested on: HCT-15 colon
HT29 colon = tested on: HT29 colon
SNB-75 CNS = tested on: SNB-75 CNS
SNB-19 CNS = tested on: SNB-19 CNS
U251 CNS = tested on: U251 CNS
PC-3 prostate = tested on: PC-3 prostate
SK-MEL-5 melanoma = tested on: SK-MEL-5 melanoma
UACC-62 melanoma = tested on: UACC-62 melanoma
LOX IMVI melanoma = tested on: LOX IMVI melanoma
SK-MEL-28 melanoma = tested on: SK-MEL-28 melanoma
SK-MEL-2 melanoma = tested on: SK-MEL-2 melanoma
EKVX NSCLC = tested on: EKVX NSCLC
SN12C renal = tested on: SN12C renal
UO-31 renal = tested on: UO-31 renal
TK-10 renal = tested on: TK-10 renal
ACHN renal = tested on: ACHN renal
CAKI-1 renal = tested on: CAKI-1 renal
A498 renal = tested on: A498 renal
CCRF-CEM leukemia = tested on: CCRF-CEM leukemia
MOLT-4 leukemia = tested on: MOLT-4 leukemia

SMILES | growth (HCT-15 colon) [%] | growth (HT29 colon) | growth (SNB-75 CNS) [%] | growth (SNB-19 CNS) [%] | growth (U251 CNS) [%] | growth (PC-3 prostate) [%] | growth (SK-MEL-5 melanoma) | growth (UACC-62 melanoma) | growth (LOX IMVI melanoma) | growth (SK-MEL-28 melanoma) [%] | growth (SK-MEL-2 melanoma) | growth (EKVX NSCLC) [%] | growth (SN12C renal) | growth (UO-31 renal) | growth (TK-10 renal) [%] | growth (ACHN renal) | growth (CAKI-1 renal) | growth (A498 renal) | growth (CCRF-CEM leukemia) | growth (MOLT-4 leukemia)
CC(C)n1cnc2c(=S)nc[nH]c21 | 102 | 118% | 117 | 107 | 98.9 | 98.7 | 103% | 110% | 93.7% | 131 | 114% | 98 | 108% | 92% | 109 | 93.7% | 73.1% | 127% | 90.9% | 56.6%
O=C1C(Cl)=C(Oc2ccccc2)C(=O)c2ccccc21 | 70.5 | 94.1% | 73.1 | 58.4 | 42.1 | 47.8 | 74.8% | 53% | 85% | 120 | 73.4% | 87.2 | 87.9% | 51.7% | 49.4 | 26.6% | 76.9% | 98.7% | 8.95% (active) | 57.4%
O=C(CCCCC1CCSS1)Nc1ncnc2n[nH]c(-c3ccc(Oc4ccccc4)cc3)c12 (stereo not given) | 95.8 | 88.3% | 135 | 114 | 106 | 90.2 | 87.9% | 70.4% | 5.87% (active) | 47 | 43.6% | 80.5 | 106% | 73.2% | 109 | 88.3% | 97.1% | 123% | 13.7% | -31.3% (active)
CCN(C(=O)N1CCN(c2cc3c(cc2F)c(=O)c(C(=O)O)cn3C2CC2)CC1)c1nc(-c2ccc(Cl)cc2)cs1 | 10.2 | 5.63% (active) | 28.9 | 15.6 | 15.1 | 10.1 | -28.2% (active) | -26.7% (active) | 5.32% (active) | 40 | 9.44% (active) | 16.9 | 3.28% (active) | 5.03% (active) | 28.4 | -12.2% (active) | 6.12% (active) | 3.1% (active) | 20.7% | 5.81% (active)
Cc1noc(C)c1C(=O)OCc1coc2ccccc2c1=O | 52.5 | 66% | 81.6 | 82.7 | 72.8 | 70.1 | 80% | 54.7% | 70.8% | 86.8 | 81.4% | 86.9 | 65.4% | 48.7% | 71.4 | 78.3% | 45.3% | 104% | 24.2% | 62.8%
CC(C)NC1CCC(Nc2ccnc3cc(Cl)ccc23)CC1 (stereo not given) | 99.1 | 77.5% | 83.7 | 109 | 87.7 | 78.6 | 90.8% | 97.3% | 86.6% | 101 | 116% | 97.1 | 102% | 68.8% | 86.8 | 96.8% | 121% | 89.2% | -32.1% (active) | 69.2%
CN(C)CCCn1c2c(c3ncccc3c1=O)C(=O)c1ccccc1-2 | 28.6 | 20.9% | 79 | 37.3 | 29 | 39 | 30.7% | 34.6% | 19.1% | 65 | 81.8% | 81.7 | 34.7% | 32% | 52.3 | 15.2% | 52.7% | 57.5% | 50.4% | 17.3%

— PubChem BioAssay (NCI)
